Several values for one entry are separate records, joined by “and”; a condition that tells them apart may be missing. Identical values can stand only once. Records with an inconclusive call do not appear. Where a call stands in place of a potency, no number is given. Activity calls are given as the source filed them. Unless noted, calls come from the whole dose curve; as a rule, active = well fitted curve in the direction sought with a large enough effect; inconclusive = small, poorly fitted or top-dose-only effect, or another doubt; inactive = no such curve, though single readings can be large; an effect the other way counts as inactive or inconclusive.
Experiments:
[1] = molecular target: Voltage-gated inwardly rectifying potassium channel KCNH2 (Homo sapiens) (UniProt Q12809); test: qHTS Assay for Small Molecule Inhibitors of the Human hERG Channel Activity (AID 588834);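 note: top concentration of the series differs between compounds; lower thallium flux fluorescence means stronger hERG block; nearly all actives have a fitted effect of over 50% in size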
Method in brief: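 Thallium serves as surrogate for K+ influx through BacMam-delivered hERG in U2OS cells. Compounds are added for about 10 minutes after dye loading; stimulation buffer then starts flux, monitored kinetically on FDSS.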

[2] = molecular target: Luciferin 4-monooxygenase (Photinus pyralis) (UniProt P08659); test: Biochemical firefly luciferase enzyme assay for NPC (AID 624030);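 note: purified P. pyralis luciferase at 10 nM with luciferin and ATP substrate; series mostly up to about 59 µM; nearly all actives have a fitted effect of over 70% in size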
Method in brief: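 Purified P. pyralis luciferase at 10 nM in 50 mM Tris Acetate (final), luminescence read within 5 minutes of enzyme addition to compounds. Activity normalised to PTC124 versus DMSO; concentration-response curves classed by r2, magnitude and activity.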

[3] = S16 Schwann cell viability assay (CellTiter-Glo assay) (AID 624031);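 note: cellular ATP luminescence as a viability measure; series mostly up to about 58 µM; nearly all actives have a fitted effect of over 70% in size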
Method in brief: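 Luminescent ATP read-out (CellTiter-Glo) after 24 h compound exposure of native S16 rat Schwann cells at 37 °C. Signals were normalized between cell-free wells and DMSO-treated cells, set as 0% activity.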

[4] = S16 Schwann cell PMP22 intronic element firefly luciferase assay (AID 624032); note: series mostly up to about 58 µM; nearly all actives have a fitted effect of over 30% in size
Method in brief: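 Rat S16 Schwann cells stably carrying firefly luciferase driven by a PMP22 intronic element, in 10% FBS, treated 24 h at 37 C. ONE-Glo luminescence normalized to PTC124 control and DMSO (0%); curves classed by r2, magnitude and activity.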

[5] = S16 Schwann cell PMP22 intronic element beta-lactamase assay (AID 624044; calls by dose curve; note: nearly all actives have a fitted effect of over 15% in size)
Method in brief: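 Beta-lactamase reporter under a PMP22 intronic regulatory element in stable S16 rat Schwann cells; 24 h compound exposure. 460 nm blue signal normalized between DMSO (0%) and potassium clavulanate, with 535 nm FRET tracking viability; curves classed by r2 and response.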

[6] = qHTS assay for small molecule agonists of retinoid X receptor alpha signaling (AID 588544; calls by dose curve); settings: HEK293T RXRa-UAS-bla, beta-lactamase reporter, 18 h; 530 nm emission
[7] = molecular target: Retinoic acid receptor RXR-alpha (Homo sapiens) (UniProt P19793); test: as above
[8] = molecular target: Thyroid hormone receptor beta (Homo sapiens) (UniProt P10828); test: qHTS assay for small molecule agonists of thyroid hormone receptor beta signaling (AID 588545; calls by dose curve)
Method in brief: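 Stimulation of a TR-driven beta-lactamase reporter was quantified in GripTite HEK 293 cells. Compound series ran for 18 hrs; curves were normalized to T3 and DMSO controls and fitted to yield EC50.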

[9] = qHTS assay for small molecule antagonists of retinoid X receptor alpha signaling (AID 588546; active = well fitted inhibition curve with a large enough effect in the signal ratio, with a control signal flat, not every such curve was filed as active; the % refers to the signal ratio;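 note: cells stimulated with 9-cis-retinoic acid as agonist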); settings: HEK293T RXRa-UAS-bla, beta-lactamase ratio, antagonist mode; measured here: W530 green channel, cytotoxicity proxy
Method in brief: (§1)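 Beta-lactamase reporter inhibition, read as CCF4 fluorescence ratio (ex 405, em 460/530 nm) after 2 h at RT. HEK293T UAS-bla cells, 2500/well, were stimulated with 9-cis-RA at 500 or 100 nM final alongside test compound for 18 h at 37 C.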

[10] = molecular target: Retinoic acid receptor RXR-alpha (Homo sapiens) (UniProt P19793); test: as above; settings: HEK293T RXRa-UAS-bla, beta-lactamase ratio, antagonist mode
Method in brief: as §1

[11] = molecular target: Thyroid hormone receptor beta (Homo sapiens) (UniProt P10828); test: qHTS assay for small molecule antagonists of thyroid hormone receptor beta signaling (AID 588547; active = well fitted inhibition curve with a large enough effect in the signal ratio, with a control signal flat, not every such curve was filed as active; the % refers to the signal ratio;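 note: cells stimulated with 0.4 nM T3 agonist during compound exposure; series mostly up to about 77 µM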); settings: TR-UAS-bla HEK293, beta-lactamase ratio, antagonist mode, 18 h
Method in brief: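 TR-UAS-bla GripTite HEK293 cells in 2% charcoal/dextran FBS medium; compounds 0.59 nM to 92 uM with T3 at 0.4nM final, 18 h at 37 C. Beta-lactamase read by CCF4 fluorescence (460/530 nm); Hill fits gave IC50 and efficacy.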

[12] = qHTS of Trypanosoma Brucei Inhibitors: LOPAC Validation (AID 624147)
Method in brief: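 Enzyme and substrate buffer are dispensed first and compound is pin-transferred. ADP at 130 uM final then starts the reaction, which runs 45 min at room temperature. Detection reagent is added for 10 min before luminescence is imaged.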

[13] = molecular target: Glucagon-like peptide 1 receptor (Homo sapiens) (UniProt P43220); test: qHTS of GLP-1 Receptor Agonists: LOPAC Validation (AID 624148);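 note: higher luminescence signal means agonism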
Method in brief: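 HEK293 cells stably co-expressing GLP-1R and a cAMP-responsive luciferase reporter, plated 12 hours before compound, then incubated 4-6 hr at 37 deg C. Luminescence read 12 min after detection reagent.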

[14] = qHTS of Nrf2 Activators: LOPAC Validation (AID 624149)
Method in brief: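 Luciferase signal from ARE activation, read with Steady-Glo after 30 min at room temperature. Compounds were pin-transferred onto AREc32_Fluc cells (1000/well, OPTI-MEM/5% FBS, seeded overnight) and left 24 hr at 37 deg C.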

[15] = HTS Assay for Allosteric Antagonists of the Human D2 Dopamine Receptor: Hit Validation in HTRF (AID 624455);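 note: stable D1 dopamine receptor cell line scored for blocking the D1 response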
Method in brief: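 Inhibition of the D1-mediated response was measured by HTRF. Cells used were a line stably expressing the D1 dopamine receptor.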

[16] = molecular target: Vitamin D3 receptor (Homo sapiens) (UniProt P11473); test: qHTS assay for small molecule agonists of vitamin D receptor signaling (AID 588543; calls by dose curve)
Method in brief: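 VDR-UAS-bla HEK293T cells, 2000/well, 2% charcoal-stripped FBS; compound titration 16 h at 37 C; CCF4 beta-lactamase ratio read. Normalized to 50 nM 1-alpha,25-dihydroxyvitamin D3 (100%) and DMSO; Hill fit gives EC50, efficacy.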

Chain of Voltage-gated inwardly rectifying potassium channel KCNH2 (Homo sapiens) (Q12809 whole entry, looked up): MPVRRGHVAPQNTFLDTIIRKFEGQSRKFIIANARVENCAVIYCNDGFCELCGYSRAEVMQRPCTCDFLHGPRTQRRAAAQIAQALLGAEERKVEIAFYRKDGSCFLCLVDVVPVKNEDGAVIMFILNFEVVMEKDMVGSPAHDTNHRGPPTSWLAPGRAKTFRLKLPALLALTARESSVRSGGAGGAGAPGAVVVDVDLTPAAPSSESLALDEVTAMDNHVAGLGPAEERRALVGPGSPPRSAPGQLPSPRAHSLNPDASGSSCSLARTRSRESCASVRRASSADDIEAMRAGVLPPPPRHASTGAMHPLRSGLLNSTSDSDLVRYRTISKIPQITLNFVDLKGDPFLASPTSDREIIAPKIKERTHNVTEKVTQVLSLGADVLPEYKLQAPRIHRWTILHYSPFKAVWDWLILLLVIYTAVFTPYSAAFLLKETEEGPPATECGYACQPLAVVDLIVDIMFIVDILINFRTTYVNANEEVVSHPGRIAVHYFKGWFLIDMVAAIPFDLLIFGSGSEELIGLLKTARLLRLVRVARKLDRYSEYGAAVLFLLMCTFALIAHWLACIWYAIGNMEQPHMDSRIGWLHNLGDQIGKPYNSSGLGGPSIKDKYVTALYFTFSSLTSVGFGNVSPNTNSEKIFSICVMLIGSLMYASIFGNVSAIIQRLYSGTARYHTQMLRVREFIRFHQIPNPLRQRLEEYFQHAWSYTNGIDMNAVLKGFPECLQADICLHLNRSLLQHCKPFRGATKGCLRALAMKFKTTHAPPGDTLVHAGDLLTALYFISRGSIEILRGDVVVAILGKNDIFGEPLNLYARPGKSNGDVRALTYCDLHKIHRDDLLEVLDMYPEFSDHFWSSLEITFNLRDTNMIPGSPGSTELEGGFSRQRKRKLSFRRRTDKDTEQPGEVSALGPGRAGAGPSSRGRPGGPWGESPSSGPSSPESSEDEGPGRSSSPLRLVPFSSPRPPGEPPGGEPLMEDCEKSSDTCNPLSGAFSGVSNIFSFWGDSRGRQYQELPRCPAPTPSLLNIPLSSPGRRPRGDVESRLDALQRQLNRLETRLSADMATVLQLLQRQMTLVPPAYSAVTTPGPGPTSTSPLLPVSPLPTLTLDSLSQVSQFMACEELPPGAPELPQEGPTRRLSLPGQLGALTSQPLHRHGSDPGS
Chain of Vitamin D3 receptor (Homo sapiens) (P11473 whole entry, looked up): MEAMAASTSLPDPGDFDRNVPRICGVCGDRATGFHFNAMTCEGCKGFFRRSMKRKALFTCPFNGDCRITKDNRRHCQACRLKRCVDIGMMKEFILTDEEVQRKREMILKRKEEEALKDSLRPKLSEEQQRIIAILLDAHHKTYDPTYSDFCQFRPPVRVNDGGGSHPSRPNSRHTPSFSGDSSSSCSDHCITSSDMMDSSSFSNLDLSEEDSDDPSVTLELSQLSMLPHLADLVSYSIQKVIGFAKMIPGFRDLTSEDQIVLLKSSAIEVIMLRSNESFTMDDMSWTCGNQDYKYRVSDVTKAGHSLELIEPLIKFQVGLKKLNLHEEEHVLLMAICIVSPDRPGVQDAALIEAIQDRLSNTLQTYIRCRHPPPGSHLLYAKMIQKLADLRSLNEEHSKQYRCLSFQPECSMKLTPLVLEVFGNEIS
Chain of Thyroid hormone receptor beta (Homo sapiens) (P10828 whole entry, looked up): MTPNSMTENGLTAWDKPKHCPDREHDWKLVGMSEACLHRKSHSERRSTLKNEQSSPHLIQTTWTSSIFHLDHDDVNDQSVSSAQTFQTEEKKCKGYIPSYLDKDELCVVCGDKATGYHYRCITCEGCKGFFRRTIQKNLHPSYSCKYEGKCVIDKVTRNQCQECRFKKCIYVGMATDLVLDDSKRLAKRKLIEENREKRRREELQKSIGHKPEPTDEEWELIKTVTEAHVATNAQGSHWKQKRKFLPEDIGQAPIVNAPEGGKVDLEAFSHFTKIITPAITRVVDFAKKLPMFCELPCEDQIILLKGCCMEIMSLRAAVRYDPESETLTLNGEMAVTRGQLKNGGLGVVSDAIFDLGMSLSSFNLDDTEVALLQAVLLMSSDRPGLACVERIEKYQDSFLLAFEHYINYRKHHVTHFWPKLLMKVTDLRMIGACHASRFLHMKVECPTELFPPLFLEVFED
Chain of Retinoic acid receptor RXR-alpha (Homo sapiens) (P19793 whole entry, looked up): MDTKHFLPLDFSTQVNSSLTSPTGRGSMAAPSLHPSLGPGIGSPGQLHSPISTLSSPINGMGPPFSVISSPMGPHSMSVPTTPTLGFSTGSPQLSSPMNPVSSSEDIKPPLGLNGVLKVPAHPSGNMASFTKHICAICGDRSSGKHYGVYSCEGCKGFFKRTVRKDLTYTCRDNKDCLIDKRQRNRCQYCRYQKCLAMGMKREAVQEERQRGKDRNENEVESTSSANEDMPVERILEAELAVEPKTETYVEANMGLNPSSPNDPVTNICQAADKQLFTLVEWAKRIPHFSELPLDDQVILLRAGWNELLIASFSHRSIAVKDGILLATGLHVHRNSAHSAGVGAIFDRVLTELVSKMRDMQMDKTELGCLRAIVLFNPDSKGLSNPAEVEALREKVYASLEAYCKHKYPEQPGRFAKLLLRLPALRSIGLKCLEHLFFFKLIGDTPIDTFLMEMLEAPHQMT
Chain of Luciferin 4-monooxygenase (Photinus pyralis) (P08659 whole entry, looked up): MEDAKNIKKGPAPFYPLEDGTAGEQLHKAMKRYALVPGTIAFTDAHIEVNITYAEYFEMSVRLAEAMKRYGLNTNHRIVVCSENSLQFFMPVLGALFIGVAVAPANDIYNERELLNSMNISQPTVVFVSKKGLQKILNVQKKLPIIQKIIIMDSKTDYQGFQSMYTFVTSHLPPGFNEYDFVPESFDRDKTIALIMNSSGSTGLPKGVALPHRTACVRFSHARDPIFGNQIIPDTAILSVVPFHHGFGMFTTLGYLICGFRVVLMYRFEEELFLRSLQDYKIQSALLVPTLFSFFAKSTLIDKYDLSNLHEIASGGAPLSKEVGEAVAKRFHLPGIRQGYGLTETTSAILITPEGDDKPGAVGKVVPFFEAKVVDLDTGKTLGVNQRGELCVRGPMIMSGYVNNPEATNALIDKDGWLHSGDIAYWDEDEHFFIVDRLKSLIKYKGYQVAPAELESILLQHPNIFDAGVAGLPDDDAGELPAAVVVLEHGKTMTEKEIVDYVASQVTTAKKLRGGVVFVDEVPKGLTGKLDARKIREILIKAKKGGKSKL
Chain of Glucagon-like peptide 1 receptor (Homo sapiens) (P43220 whole entry, looked up): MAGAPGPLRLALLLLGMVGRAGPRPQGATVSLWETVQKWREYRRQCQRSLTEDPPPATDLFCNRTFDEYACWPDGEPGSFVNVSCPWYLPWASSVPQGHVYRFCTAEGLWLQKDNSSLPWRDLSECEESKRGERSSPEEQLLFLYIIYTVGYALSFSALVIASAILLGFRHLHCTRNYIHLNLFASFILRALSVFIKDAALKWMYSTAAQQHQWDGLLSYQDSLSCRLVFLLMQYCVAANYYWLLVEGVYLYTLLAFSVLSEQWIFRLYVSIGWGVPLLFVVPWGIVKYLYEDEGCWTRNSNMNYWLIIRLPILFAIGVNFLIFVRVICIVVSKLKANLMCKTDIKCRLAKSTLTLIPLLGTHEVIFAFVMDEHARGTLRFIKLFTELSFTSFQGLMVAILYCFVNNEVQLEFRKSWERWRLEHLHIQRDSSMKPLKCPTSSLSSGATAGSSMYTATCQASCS

| SMILES | Potency [1] | Potency [2] | Potency [3] | Potency [4] | Potency [5] | max response [6] | outcome [7] | outcome [8] | max response [9] | max response [10] | activity change % (negative = inhibition) [11] | outcome [12] | outcome [13] | outcome [14] | outcome [15] | outcome [16] |
| --- | --- | --- | --- | --- | --- | --- | --- | --- | --- | --- | --- | --- | --- | --- | --- | --- |
| CCOC(=O)O[C@]1(C(=O)OCCl)CC[C@@H]2[C@H]3CCC4=CC(=O)C=C[C@]4(C)[C@@H]3[C@@H](O)C[C@@]21C | inactive | inactive | inactive | inactive | inactive | – | – | – | – | – | – | – | – | – | – | – |
| O=C1NC(=O)C(c2ccccc2)(c2ccccc2)N1 | inactive | inactive | inactive | inactive | – | -1.34% and -8.57% and -15.1% | inactive | inactive | -8.37% and -14.2% and -3.37% | 15.9% (inactive) and 2.5% (inactive) and -5.42% (inactive) | -1.15% (inactive) and 6.61% (inactive) | inactive | inactive | inactive | inactive | – |
| CCn1cc(C(=O)O)c(=O)c2ccc(C)nc21 | – | inactive | inactive | inactive | – | – | – | inactive | 14% and -13.8% | -0.374% (inactive) and 6.98% (inactive) | 17.4% (inactive) and 3.09% (inactive) | inactive | inactive | – | inactive | inactive |
| C[C@@H](O)[C@H]1C(=O)N2C(C(=O)O)=C(S[C@@H]3CN[C@H](C(=O)N(C)C)C3)[C@H](C)[C@H]12 | inactive | inactive | inactive | inactive | – | – | – | – | – | – | – | – | – | – | – | – |
| Cc1cccc(C)c1OCC(C)N (stereo not given) | inactive | inactive | inactive | inactive | – | – | – | – | – | – | – | inactive | inactive | inactive | inactive | – |
| CC(=O)CCCCn1c(=O)c2c(ncn2C)n(C)c1=O | inactive | inactive | inactive | inactive | – | – | – | – | – | – | – | inactive | inactive | inactive | – | – |
| COc1ccccc1N1CCN(CCCNc2cc(=O)n(C)c(=O)n2C)CC1 | inactive | inactive | inactive | inactive | – | – | – | – | – | – | – | inactive | inactive | inactive | inactive | – |
| O=C1NCC2(CCN(CCc3ccccc3)CC2)O1 | inactive | inactive | inactive | inactive | inactive | – | – | – | – | – | – | inactive | inactive | inactive | inactive | – |
| C[N+](C)(C)CCCCCC[N+](C)(C)C | inactive | inactive | inactive | inactive | – | – | – | – | – | – | – | inactive | inactive | inactive | inactive | – |
| CC(=O)N[C@@H](CS)C(=O)O | inactive | inactive | inactive | inactive | – | -10.9% | inactive | inactive | -5.69% | 2.12% (inactive) | -10.2% (inactive) | inactive | inactive | inactive | inactive | – |
| O=c1c(O)c(-c2ccc(O)cc2)oc2cc(O)cc(O)c12 | – | – | – | – | – | 23% | inactive | inactive | – | – | 0.335% (inactive) and 4.17% (inactive) | – | – | – | – | – |
| CCCCC1C(=O)N(c2ccccc2)N(c2ccccc2)C1=O | inactive | inactive | inactive | inactive | – | 4.5% and 6.7% | inactive | inactive | 1.64% and -10.6% | 0.963% (inactive) and -0.138% (inactive) | 6.78% (inactive) | inactive | inactive | inactive | inactive | – |
| NCCS | inactive | inactive | inactive | inactive | – | – | – | – | – | – | – | inactive | inactive | inactive | inactive | – |
| CCCNC(=O)NS(=O)(=O)c1ccc(Cl)cc1 | inactive | inactive | inactive | inactive | – | 2.79% and 10.5% | inactive | inactive | -1.39% and 4.27% | 15% (inactive) and -16.7% (inactive) | 15.7% (inactive) and -17.5% (inactive) | inactive | inactive | inactive | inactive | inactive |
| O=C(O)c1cc(O)c2c(c1)C(=O)c1cccc(O)c1C2=O | inactive | – | – | – | – | – | – | inactive | – | – | – | – | – | – | – | – |
| CC(=O)O[C@]1(C(C)=O)CC[C@H]2[C@@H]3C=C(Cl)C4=CC(=O)[C@@H]5C[C@@H]5[C@]4(C)[C@H]3CC[C@@]21C | inactive | inactive | inactive | – | – | – | – | inactive | – | – | 13.7% (inactive) and 12.8% (inactive) | inactive | inactive | inactive | inactive | – |
| O=c1c(-c2ccc(O)cc2)coc2cc(O)ccc12 | inactive | – | – | – | – | – | – | inactive | 2.28% and 13.9% | 8.82% (inactive) and -46% (inactive) | 20.4% (inactive) | inactive | inactive | inactive | inactive | – |
| CC[C@]1(O)C[C@@H]2CN(CCc3c([nH]c4ccccc34)[C@@](C(=O)OC)(c3cc4c(cc3OC)N(C)[C@H]3[C@@](O)(C(=O)OC)[C@H](OC(C)=O)[C@]5(CC)C=CCN6CC[C@]43[C@@H]65)C2)C1 | inactive | – | – | – | – | – | – | – | – | – | – | – | – | – | – | – |
| CC1(C)O[C@H]2C[C@@H]3[C@H]4CCC5=CC(=O)C=C[C@]5(C)[C@@]4(F)[C@@H](O)C[C@]3(C)[C@]2(C(=O)CO)O1 | inactive | inactive | inactive | inactive | inactive | – | – | – | – | – | – | – | – | – | – | – |
| CC(=O)c1ccc(S(=O)(=O)NC(=O)NC2CCCCC2)cc1 | inactive | inactive | inactive | inactive | – | 0.432% and 9.79% | inactive | inactive | -6.48% and 24.9% | -4.66% (inactive) and -24.2% (inactive) | -3.97% (inactive) and -18% (inactive) | inactive | inactive | inactive | inactive | inactive |

Reference: PubChem BioAssay (NCATS)
